In the library only some 19% were active in any assay of this set; here they are far more common.
IL-1B inflam inh – qHTS for Inhibitors of Inflammasome Signaling: IL-1-beta AlphaLISA Primary Screen. THP-1 LPS/ATP IL-1B secretion, AlphaLISA, 16 h; stronger effect = lower value. activity change, % at 57.5 µM. 4.7% of 360,000 active. AID 743279, 2014; in the data active = activity change below about -50%; inconclusive = mostly about -30% to -49%
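Secreted IL-1B measured by AlphaLISA bead assay after 16 h compound exposure of THP-1 cells; compounds (final up to 57.5 uM) added 1 h before LPS (250 ng/mL) and ATP (1.25 mM) stimulation; lower signal means less secretion.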
HT1080-NT tox – qHTS for induction of synthetic lethality in tumor cells producing 2HG: qHTS for the HT-1080-NT fibrosarcoma cell line | HT-1080-NT fibrosarcoma viability, CellTiter-Glo ATP luminescence, 48 h | 1.6% of 360,000 active | Potency, µM (doses to about 46.1 µM), for inactives: at the top dose activity, negative = less viability, usual class: cytotoxic;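 also: NT is the 2HG producing partner of a matched IDH1 knockdown line; potency is read from the fitted curve at half-maximal effect; 0% = DMSO-treated cells and -100% = media-only wells without cells; nearly all actives have a fitted effect of over 55% in size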
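HT-1080-NT fibrosarcoma cells (2HG-overproducing), 750 cells/well in RPMI with 5% FBS, dosed after 2 h and incubated 48 h at 37C. CellTiter-Glo luminescence normalized to DMSO and no-cell wells; concentration-response curves fitted and classed.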
uPA surface inh – qHTS for Inhibitors of Cell Surface uPA Generation; cell surface uPA generation assay, qHTS; Potency, µM (top dose mostly 38.3 µM), without a hit: at the highest dose activity change, negative = inhibition, usual class: inhibitors; 0.31% of 330,000 active; active = well fitted inhibition curve with a large enough effect; inconclusive = small, poorly fitted or top-dose-only effect; inactive = no such curve, though single readings can be large or run the other way; tested in mouse RAW 264.7 cells; also: potency is read from the fitted curve at half-maximal effect; nearly all actives have a fitted effect of over 55% in size
HT1080 IDH1KD tx – qHTS for induction of synthetic lethality in tumor cells producing 2HG: qHTS for the HT-1080-IDH1KD cell line | HT-1080 IDH1 knockdown viability, ATP luminescence, 48 h | Potency, µM (series often up to 46.1 µM), without a hit: at the highest dose activity, negative = toxicity, most hits filed as cytotoxic | 2% of 360,000 active | AID 686971, 2013;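 also: potency is read from the fitted curve at half-maximal effect; 0% = DMSO wells and -100% = cell-free medium wells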
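Cytotoxicity counter-line: IDH1KD HT-1080, 48 h, CellTiter-Glo. Curves classed by r2, magnitude and activity.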
TDP1 cell CPT – qHTS for Inhibitors of human tyrosyl-DNA phosphodiesterase 1 (TDP1): qHTS in cells in presence of CPT; chicken DT40 Tdp1-/-;hTDP1 cells + 20 nM CPT, ATP luminescence, 48 h; Potency, µM (series often up to 46.2 µM), inactives show top-dose activity change, negative = growth inhibition, most hits filed as inhibitors; 12% of 420,000 active; also: potency is read from the fitted curve at half-maximal effect; nearly all actives have a fitted effect of over 55% in size
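Chicken DT40 Tdp1-/- cells stably complemented with human TDP1 were seeded at 400 cells/well in medium containing 20 nM camptothecin, exposed to pin-transferred compounds, and grown at 37 °C for at least 48 hr. Viability was read as ATP luminescence.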
DT40 TDP1 no CPT – qHTS for Inhibitors of human tyrosyl-DNA phosphodiesterase 1 (TDP1): qHTS in cells in absence of CPT; DT40 Tdp1-/- hTDP1 cells, no CPT, ATP luminescence, 48 h; Potency, µM (highest dose often 46.2 µM), without a hit: at the top dose activity change, negative = growth inhibition, most hits filed as inhibitors; 15% of 420,000 active; also: potency is read from the fitted curve at half-maximal effect; nearly all actives have a fitted effect of over 55% in size
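Cells were dispensed at 400 per well, compounds added by pin tool, plates incubated ≥48 hr at 37 °C, then CellTiter-Glo added for 30 min at room temperature before luminescence reading. Line: DT40 Tdp1-/- complemented with hTDP1; camptothecin omitted.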
Starred values were filed as active, the others as inactive; u = inconclusive; x = no result shown. Unless noted, calls follow the shape of the dose curve; as a rule, active = well fitted curve in the direction sought with a large enough effect; inconclusive = small, poorly fitted or top-dose-only effect, or another doubt; inactive = no such curve, though single readings can be large; an effect the other way counts as inactive or inconclusive. Unless noted, % is scaled to controls: 0 for no effect and ±100 for the full control effect.

SMILES	IL-1B inflam inh	HT1080-NT tox	uPA surface inh	HT1080 IDH1KD tx	TDP1 cell CPT	DT40 TDP1 no CPT
CC(C)CC(=O)Nc1nc2c(s1)CC(C(C)(C)C)CC2 (stereo not given)	x	x	x	x	16.4µM*	14.6µM*
CN1CCS/C1=C\C=C1/SC(=S)N(CC(=O)O)C1=O	-15.2	15.7%	-3.9%	0.7%	9.1%	u
COc1ccc(NC(=O)CSc2nc3cc(OC)c(OC)cc3c3nc(-c4ccccc4)nn23)cc1Cl	x	x	x	x	25.3%	-6.3%
O=C1[C@H](Oc2ccccc2)[C@@H](c2ccccc2)N1c1ccncc1	-104.2*	-19.7%	u	u	u	23.1µM*
Cc1cccc(-n2nnc(-c3nc(-c4ccccc4)no3)c2N)c1C	x	x	x	x	-10.9%	-22.8%
COc1ccc(Nc2cccccc2=O)cc1	u	2.4%	-2.7%	14.5%	u	-18.1%
O=C(c1cccc(F)c1)N1CCC2(CC1)CN(c1ccccc1)C2	x	x	x	x	7.31µM*	16.4µM*
CCN(CC)C(=O)Cn1c(=O)n(CCCCCC(=O)NCc2ccccc2Cl)c(=O)c2sccc21	x	x	x	x	-18.6%	-9.7%
COc1cccc(CN2C(=O)C3(C(C#N)=C(N)OC4=C3C(=O)CCC4)c3ccccc32)c1 (stereo not given)	2.7	u	-6.9%	u	0.651µM*	0.92µM*
COc1ccc(CN2C(=O)CN(S(C)(=O)=O)CC2(C)C(=O)NCc2ccccc2)cc1OC (stereo not given)	-7.5	13.2%	x	7.3%	27.4%	18.6%
CC(=O)c1c(C)cc(C)c(CSc2nnc(-c3ccco3)o2)c1C	-0.1	-14.2%	x	-26.6%	12.6µM*	22.4µM*
CC(NCC(O)COC1CCC(C(C)(C)C)CC1)c1ccccc1 (stereo not given)	-67.2*	-22.3%	-1.6%	-6.7%	u	20.6µM*
O=C(COC(=O)c1ccc(Cl)c([N+](=O)[O-])c1)NC1CCCC1	-0.3	1.7%	1.0%	1.3%	-20.1%	9.7%
Cc1ccc(-c2nc(N/N=C/c3cccc([N+](=O)[O-])c3)c3ccccc3n2)cc1	13.4	-1.9%	x	10.6%	13µM*	14.6µM*
O=S1(=O)CC(N2CC=CC2)CN1Cc1cn(Cc2cccc(C(F)(F)F)c2)nn1 (stereo not given)	6.7	-2.4%	x	9.0%	-1.3%	-7.9%
CCOc1ccc(NC(=O)C2CCCN(c3nnc(C)c4c(C)n(-c5ccccc5)nc34)C2)cc1 (stereo not given)	x	x	x	x	-10.9%	-15.3%
CC1(c2nnnn2-c2ccc3c(c2)OCCO3)CCC(=O)N1C1CCN(Cc2ccccc2)CC1 (stereo not given)	13.5	11.8%	x	5.6%	0.4%	-29.9%
Oc1ccc(/C=N/N2CCN(C3c4ccccc4-c4ccccc43)CC2)cc1O	u	-27.9%	-1.0%	u	8.2µM*	10.3µM*
COc1ccc(-c2onc(C)c2C)cc1S(=O)(=O)NCc1ccc(C)o1	x	x	x	x	2.91µM*	3.26µM*
CC(=O)c1cccc(NC(=O)COc2ccccc2C(=O)c2cc(C#N)c(=O)n(C3CCCCC3)c2)c1	-2.8	-1.0%	7.8%	-3.1%	u	11.6µM*
Cc1ccc(-n2nc3c(N4CCC(C(=O)N5CCCCC5)CC4)nnc(C)c3c2C)cc1	x	x	x	x	u	23.1µM*
COCCNC(=S)N(C)[C@H]1C[C@H]2c3cc(Oc4ccccc4C)ccc3CCN2C(=O)[C@H]1[C@H](C)O	-21.3	-7.4%	x	-0.2%	14.6µM*	8.2µM*
Cc1ncoc1C(=O)N1CCCC(N2CCN(c3ccccc3F)CC2)C1 (stereo not given)	33.9	-2.1%	0.2%	-0.2%	-2.6%	14.3%
COc1cc([N+](=O)[O-])ccc1NC(=O)CSc1nnc(C)c(C)n1	11.8	-16.1%	-5.8%	-22.7%	-10.4%	u
COc1cc(/C=N/N2CCN(C3c4ccccc4-c4ccccc43)CC2)cc(OC)c1OC	1.4	9.7%	-2.6%	15.0%	16.4µM*	14.6µM*
SMILES	IL-1B inflam inh	HT1080-NT tox	uPA surface inh	HT1080 IDH1KD tx	TDP1 cell CPT	DT40 TDP1 no CPT
COc1ccc(NC(=O)C(=O)NCCC2CCCCN2S(=O)(=O)c2cccs2)cc1 (stereo not given)	-27.2	u	-11.5%	5.8µM*	3.66µM*	4.61µM*
COCCN1CCN(C(=O)c2cc(COc3ccc(F)c(F)c3)on2)CC1	0.0	6.3%	2.2%	4.6%	-4.7%	-15.3%
CCOC(=O)N1CCC(NC(=O)c2cnn3c(C(F)(F)F)cc(-c4cccc(OC)c4)nc23)CC1	28.5	-17.9%	5.7%	-1.2%	13µM*	16.4µM*
CCOC(=O)C1(C)CCN1C(=O)c1ccc(SC(F)(F)F)cc1 (stereo not given)	14.5	0.7%	x	-1.2%	18.4µM*	u
O=C(NCCCN1CCCC1=O)C1CCN(S(=O)(=O)c2c(Cl)cccc2Cl)CC1	-6.0	-1.2%	-2.3%	-3.8%	-6.6%	-19.2%
Cc1cccc(C)c1NC(=O)CN(CC(=O)O)CC(=O)O	x	x	x	x	-5.9%	-2.7%
O=C(C[n+]1cccc2cc(Cl)ccc21)c1ccc(I)cc1	x	x	x	x	11.2µM*	11.2µM*
NC1CCc2ccccc21 (stereo not given)	x	x	x	x	-4.4%	u
COc1ccccc1NC(=O)c1ccc(NC(=O)CSc2ncn[nH]2)cc1	0.0	-3.1%	2.2%	4.0%	4.2%	3.0%
COc1ccc(-c2nc(SCC(=O)Nc3ccc4c(c3)OCCO4)c(-c3ccc(C)cc3)[nH]2)cc1OC	x	x	x	x	u	18.4µM*
CC(=O)OC1CC[C@@]2(C)C(CCC3C2CC(=O)[C@@]2(C)C3CC3CC(C)=CC(=O)C32)C1 (stereo not given in full)	-7.3	0.1%	4.6%	-0.5%	18.4µM*	14.6µM*
CCCCOc1ccccc1C1CC(=O)Nc2ccc3ccccc3c21 (stereo not given)	x	x	x	x	11.6µM*	6.51µM*
CCN(CC)CCNC(=O)c1sc2ncccc2c1-n1cccc1	x	x	x	x	-6.1%	14.1%
O=[N+]([O-])c1ccc2nonc2c1Nc1cccc(F)c1	17.8	-1.7%	-4.6%	4.5%	-27.2%	4.9%
O=c1oc(-c2ccccc2)cc(Cl)c1Cl	-99.5*	16.4µM*	-13.3%	9.2µM*	1.64µM*	1.84µM*
COc1cc2c(C(=O)N3CCN(c4ccccc4F)CC3)cn(C)c(=O)c2cc1OC	13.2	-4.4%	4.4%	-26.7%	-8.0%	-23.6%
N/C(=N\c1nc2ccccc2o1)NC(=O)c1ccc(Cl)cc1	8.4	1.2%	1.6%	1.7%	u	-5.2%

Screening results: PubChem, National Center for Advancing Translational Sciences (NCATS)
